From PubChem BioAssay (NCATS)
Several values for one entry are separate records, joined by “and”; a condition that tells them apart may be missing. Equal values may be shown once. Inconclusive results are not listed. Activity calls are given as the source filed them. Unless noted, calls come from the whole dose curve; as a rule, active = well fitted curve in the direction sought with a large enough effect; inconclusive = small, poorly fitted or top-dose-only effect, or another doubt; inactive = no such curve, though single readings can be large; an effect the other way counts as inactive or inconclusive.

Key:
[1] = AP1 Signaling Pathway (AID 357; active = well fitted curve in either direction with a large enough effect, not every such curve was filed as active;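 note: ME-180 reporter cells stimulated with EGF at its EC50 level; % is set by controls: 0 for no effect and ±100 for the full control effect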); conditions: ME-180 AP-1-bla reporter, EGF-induced, beta-lactamase ratio, 5 h
Procedure, shortened: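 Cells are seeded overnight, exposed to compound titrations and an EC50 level of EGF for 5 hours at 37 °C, then loaded with CCF4 dye for 2.5 hours. Beta-lactamase activity under the AP-1 element is read as a blue/green ratio.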

[2] = biological target: Cytochrome P450 1A2 (Homo sapiens) (UniProt P05177); assay: p450-cyp1a2 (AID 410; calls by dose curve;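 note: -100% = full effect of reference inhibitor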)
Procedure, shortened: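 Luminescent readout of luciferin formed from Luciferin-ME by human CYP1A2; data normalized against complete inhibition by 57 uM furafylline. Enzyme 20nM, substrate 100uM at Km, 100mM KPO4 buffer, 60 min reaction at room temperature.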

[3] = NFAT Signaling Pathway (AID 444; active = well fitted curve in either direction with a large enough effect, not every such curve was filed as active;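 note: carbachol stimulus at about its EC50 of 1 µM final; % is set by controls: 0 for no effect and ±100 for the full control effect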); conditions: Jurkat NFAT-bla M1, carbachol, beta-lactamase ratio, 5 h
Procedure, shortened: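 Jurkat cells carrying an NFAT-driven β-lactamase reporter and co-transfected muscarinic M1 receptor were treated with compound plus carbachol (1 uM final, an EC50 level) for 5 h at 37 °C. CCF4 loading followed for 1 h at RT; 460/530 nm ratio gave %activity.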

[4] = Stat Signaling Pathway (AID 446; active = well fitted curve in either direction with a large enough effect, not every such curve was filed as active;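 note: ME-180 cervical cancer cells given 40 pM IL-6 alongside compound; SIE-controlled beta-lactamase reporter measured as 460/530 nm FRET emission ratio; % is set by controls: 0 for no effect and ±100 for the full control effect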); conditions: ME-180 SIE beta-lactamase reporter, IL-6 stimulated, 5 h
Procedure, shortened: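 Screening format detects activators and inhibitors alike: ME-180 SIE-bla cells stimulated at 40 pM IL-6 for 5 hrs with compound, then dual-emission beta-lactamase read at 405 nm excitation.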

[5] = biological target: Glucocorticoid receptor (Homo sapiens) (UniProt P04150); assay: GR-GFP Redistribution (AID 450;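 active = compounds whose dose series gives a full or clear partial fitted curve of increased nuclear translocation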; note: potency is the fitted concentration of half-maximal effect); conditions: U2OS GR-GFP nuclear translocation, laser cytometry, 2 h
[6] = biological target: Mitogen-activated protein kinase 10 (Mus musculus) (UniProt Q61831); assay: JNK3 AlphaScreen Assay (AID 530; active = well fitted curve in either direction with a large enough effect, not every such curve was filed as active;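 note: kinase came from lysate of stimulated human HepG2 cells; signal reports phosphorylation of biotinylated GST-cJun 1-79 at Ser73 with 10 µM ATP; % is set by controls: 0 for no effect and ±100 for the full control effect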)
Procedure, shortened: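 Inhibitors reduce antibody binding to phosphorylated biotin-cJun, lowering AlphaScreen luminescence. Lysates from HepG2 cells pre-activated by IL-1beta plus TNF-alpha supplied JNK3; compounds were titrated.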

[7] = biological target: 3',5'-cyclic-AMP phosphodiesterase 4B (Homo sapiens) (UniProt Q07343); assay: qHTS Assay for Inhibitors of PDE-IV (AID 607; active = well fitted activation curve with a large enough effect in the main read-out, with a control signal flat, not every such curve was filed as active; note: % of control where 0% means no effect)
Procedure, shortened: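 The readout is membrane depolarisation from a cAMP-sensing CNG channel, detected with a potential dye at ex 535/em 590. Cells were HEK293-derived (endogenous PDE-IV) at 1000 cells/well, titrated up to 22.9 uM final.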

[8] = biological target: Guanine nucleotide-binding protein G(i) subunit alpha-1 (Homo sapiens) (UniProt P63096); assay: qHTS Assay for Inhibitors of RGS12 GoLoco Motif Activity (Green Fluorophore) (AID 879);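 note: 0% = labeled peptide with Gαi1 and full inhibition = labeled peptide alone without protein; negative values mean loss of peptide binding seen as reduced polarization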
Procedure, shortened: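 Fluorescence polarization assay: 50 nM Gαi1 with 10 nM FITC-labeled RGS12 GoLoco peptide in 10 mM Tris pH 7.5, 150 mM NaCl, 0.1 mM GDP, 0.05% NP40, 10 min at room temperature with compound.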

[9] = biological target: Cytochrome P450 2C9 (Homo sapiens) (UniProt P11712); assay: qHTS Assay for Inhibitors and Substrates of Cytochrome P450 2C9 (AID 883); note: % is set by controls: 0 for no effect and ±100 for the full control effect; nearly all actives have a fitted effect of over 60% in size
Procedure, shortened: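 Human CYP2C9 (10nM) hydroxylated Luciferin-H (100uM, at its KM) to luciferin in 25mM KPO4. Compound was preincubated 10 min at 37C, then NADPH regeneration started a 60 min reaction at 37C. Luminescence was read after detection reagent, normalized to 57uM sulphaphenazole.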

[10] = biological target: Cytochrome P450 3A4 (Homo sapiens) (UniProt P08684); assay: qHTS Assay for Inhibitors and Substrates of Cytochrome P450 3A4 (AID 884); note: % is set by controls: 0 for no effect and ±100 for the full control effect; nearly all actives have a fitted effect of over 50% in size
Procedure, shortened: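 20 nM human CYP3A4 with 25 uM Luciferin-PPXE (at KM) in 200 mM KPO4, preincubated 10 min with compound; NADPH regeneration started a 60 min RT reaction. Luciferin detected by luminescence, normalized to 57 uM ketoconazole as full inhibition.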

[11] = biological target: Cytochrome P450 2D6 (Homo sapiens) (UniProt P10635); assay: qHTS Assay for Inhibitors and Substrates of Cytochrome P450 2D6 (AID 891);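 note: luciferin methyl ether substrate demethylated by CYP2D6 with NADPH regeneration; % is set by controls: 0 for no effect and ±100 for the full control effect; nearly all actives have a fitted effect of over 60% in size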
Procedure, shortened: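 Human CYP2D6 (5 nM) with 30 uM Luciferin-ME EGE (at Km) in 100 mM KPO4, compound preincubated 10 min, then NADPH regeneration system for 60 min at room temperature. Luciferin read by luminescence; normalized to 1.43 uM quinidine.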

[12] = qHTS Assay for Identification of Small Molecule Antagonists for NFkB Signaling Pathway (AID 895; active = well fitted inhibition curve with a large enough effect in the signal ratio, with a control signal flat, not every such curve was filed as active; the % refers to the signal ratio; note: potency is the fitted concentration of half-maximal effect)
Procedure, shortened: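 NFkB-bla ME-180 cervical carcinoma cells with beta-lactamase reporter under NFkB response element; compounds added, then TNF alpha at 10 pM final (EC50), 5 h at 37 C. LiveBLAzer substrate 2 h, room temperature; emission 460/530 nm at 405 nm excitation.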

[13] = biological target: Cytochrome P450 2C19 (Homo sapiens) (UniProt P33261); assay: qHTS Assay for Inhibitors and Substrates of Cytochrome P450 2C19 (AID 899); note: % is set by controls: 0 for no effect and ±100 for the full control effect; nearly all actives have a fitted effect of over 60% in size
Procedure, shortened: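 Human CYP2C19 (5nM) with Luciferin-H EGE at 10uM (its KM) in 50mM KPO4 was preincubated with compound for 10 min at 37C. NADPH regeneration started a 60 min 37C reaction. Luciferin was read by luminescence, normalized to 57uM ketoconazole.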

[14] = Confirmation and Secondary Assay for Modulators of Hemoglobin Beta Chain Splicing at IVS2 654 locus (AID 910); note: % of control where 0% means no effect
Procedure, shortened: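 HeLa cells stably carrying EGFP interrupted by mutant beta-globin IVS2-654 intron (CMV-driven) were treated with compound for 2 days at 37C; corrected splicing was scored as total peak GFP intensity per well (488 nm excitation, 500-520 nm emission).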

[15] = qHTS Assay for Identification of Small Molecule Agonists for Thrombopoietin (TPO) Signaling Pathway (AID 917); note: % is set by controls: 0 for no effect and ±100 for the full control effect
Procedure, shortened: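 IL-3-dependent murine pro-B Ba/F3 cells, stably transfected with human TPO receptor and GpIIb-promoter luciferase, are incubated 24 hrs at 37 C with test compound and 26 pM TPO; luciferase signal is read after 10 min at room temperature.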

[16] = Confirmation and Secondary Assay for Modulators of Hemoglobin Beta Chain Splicing at IVS2 705 locus (AID 930);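 note: HeLa cells stably expressing the EGFP-705 splicing reporter; GFP fluorescence per well restored by corrected splicing of the IVS2-705 intron in EGFP; % of control where 0% means no effect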
Procedure, shortened: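 Read-out: total peak GFP fluorescence per well (488 nm excitation, 500-520 nm emission) by laser-scanning cytometry. Cells: HeLa EGFP-705 splicing reporter, 2 days compound exposure in Optimem/2% FCS.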

[17] = biological target: Pyruvate kinase (Leishmania mexicana) (UniProt Q27686); assay: qHTS Validation Assay for Inhibitors of Leishmania Mexicana Pyruvate Kinase (AID 945);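 note: 0% = DMSO only neutral control wells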
Procedure, shortened: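 Luminescent ATP detection (PKLight) after a 1 h room-temperature reaction of 0.2 nM LmPYK E451W mutant with 0.5 mM PEP and 0.1 mM ADP at pH 7.2. Activity is normalized to DMSO-only control wells.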

[18] = biological target: Pyruvate kinase PKM (Homo sapiens) (UniProt P14618); assay: qHTS Assay for Activators of Human Muscle Pyruvate Kinase (AID 954; active = well fitted curve in the direction sought with a large enough effect, not every such curve was filed as active;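 note: 0% = uninhibited enzyme and -100% = no enzyme or full thiadiazolimine inhibition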)
Procedure, shortened: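 Reaction: 0.1 nM purified PKM2 with 0.5 mM phosphoenolpyruvate and 0.1 mM ADP, room temperature, 1 h. Readout: luciferase-based ATP luminescence after stop reagent. Activators judged against a 0.3 nM enzyme column.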

[19] = biological target: alpha-glucosidase (Oryza sativa, rice) (UniProt Q653V4); assay: Counterscreen for Glucocerebrosidase Inhibitors: qHTS Assay for Rice alpha-Glucosidase at pH 5.0 (AID 997);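 note: 0% = full activity with enzyme and -100% = basal without enzyme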
Procedure, shortened: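 Rice alpha-glucosidase (4 nM final) with 400 uM 4-methylumbelliferyl-alpha-D-glucopyranoside in citrate buffer pH 5.0, 20 min at room temperature, stopped at pH 10; fluorescence 365/440 nm, compounds 0.7 nM–77 uM, AC50 from Hill fits.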

[20] = qHTS Assay for Lipid Storage Modulators (AID 1519; calls by dose curve); conditions: Drosophila S3 cells, BODIPY lipid droplet/cell ratio, laser cytometry, cells loaded with oleic acid
Procedure, shortened: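 Cells seeded at 5,000 per well were treated with compounds over a concentration series and loaded with oleic acid (400 uM, as added). Lipid droplet fluorescence (488 nm excitation, 500-530 nm channel) was read by laser-scanning cytometry and normalized to 20 uM Triacsin C.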

[21] = biological target: Ubiquitin carboxyl-terminal hydrolase 1 (Homo sapiens) (UniProt O94782); assay: Inhibitors of USP1/UAF1: Pilot qHTS (AID 504865);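 note: rhodamine fluorescence freed from ubiquitin-rhodamine substrate followed over time; top concentration of the series differs between compounds; % is set by controls: 0 for no effect and ±100 for the full control effect; nearly all actives have a fitted effect of over 35% in size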
Procedure, shortened: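 Enzyme-free wells gave the negative control, while test wells held 1nM USP1/UAF1 preincubated with compound for 15 min at room temperature. Ub-Rho at 150nM final started the reaction, and fluorescence at 480/540 nm was recorded kinetically.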

[22] = biological target: DNA dC->dU-editing enzyme APOBEC-3G (Homo sapiens) (UniProt Q9HC16); assay: qHTS for inhibitors of Vif-A3G interactions: Validation (AID 588379); note: 0% is about no effect
Procedure, shortened: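 HeLa cells stably expressing Vif and A3G-eYFP, 700 cells/well, incubated overnight at 37 deg C, then exposed to compound overnight at 37 deg C. Inhibition of Vif-mediated degradation read as increased yellow fluorescence (Ex 488/Em 500-530) by laser-scanning cytometry.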

[23] = system: Zika virus NS2B-NS3 protease; assay: Primary screen GU AMC qHTS for Zika virus inhibitors (AID 1347154);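 note: 0% = no-inhibitor control and -100% = no-enzyme control; nearly all actives have a fitted effect of over 70% in size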
Procedure, shortened: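 Unlinked Zika NS2B hydrophilic domain/NS3 protease domain noncovalent complex (25 nM final) in 10 mM Tris-HCl pH 8.0, 0.01% Tween 20, with AMC peptide substrate. Fluorescence (ex 340, em 450 nm) change over 15 min, room temperature; percent inhibition fitted to 4-parameter Hill equation.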

[24] = Primary qHTS for small molecule stabilizers of the endoplasmic reticulum resident proteome: Secreted ER Calcium Modulated Protein (SERCaMP) assay (AID 1508630); note: % is set by controls: 0 for no effect and ±100 for the full control effect
Procedure, shortened: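 GLuc-SERCaMP-expressing SH-SY5Y cells, pretreated 16 h with compound, are challenged with thapsigargin to empty ER calcium stores; after 4 h, coelenterazine is added directly to the medium and luminescence is imaged.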

[25] = measured here: cell count channel max response
[26] = measured here: lipid channel max response

Chain of Glucocorticoid receptor (Homo sapiens) (P04150 whole entry, looked up): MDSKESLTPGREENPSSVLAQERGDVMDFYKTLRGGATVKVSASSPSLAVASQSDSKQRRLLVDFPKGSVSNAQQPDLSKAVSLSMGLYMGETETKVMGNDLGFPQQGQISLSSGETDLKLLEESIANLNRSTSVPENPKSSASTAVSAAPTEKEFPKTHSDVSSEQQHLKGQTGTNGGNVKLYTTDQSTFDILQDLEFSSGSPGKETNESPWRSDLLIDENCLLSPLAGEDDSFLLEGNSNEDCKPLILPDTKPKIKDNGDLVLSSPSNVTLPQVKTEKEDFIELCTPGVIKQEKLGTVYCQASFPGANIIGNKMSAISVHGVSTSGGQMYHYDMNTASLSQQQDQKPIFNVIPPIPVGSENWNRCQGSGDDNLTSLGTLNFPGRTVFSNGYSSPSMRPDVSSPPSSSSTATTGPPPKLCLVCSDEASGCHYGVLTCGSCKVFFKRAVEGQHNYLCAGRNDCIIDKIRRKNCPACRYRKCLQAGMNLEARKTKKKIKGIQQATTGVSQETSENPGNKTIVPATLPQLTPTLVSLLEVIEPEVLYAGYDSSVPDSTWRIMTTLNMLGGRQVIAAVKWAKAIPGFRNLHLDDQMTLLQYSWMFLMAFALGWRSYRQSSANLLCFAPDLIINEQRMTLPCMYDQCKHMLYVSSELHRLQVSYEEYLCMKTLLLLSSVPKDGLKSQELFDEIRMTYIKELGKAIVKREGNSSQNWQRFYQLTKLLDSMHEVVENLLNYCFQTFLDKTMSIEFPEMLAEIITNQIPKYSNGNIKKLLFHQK
Chain of 3',5'-cyclic-AMP phosphodiesterase 4B (Homo sapiens) (Q07343 whole entry, looked up): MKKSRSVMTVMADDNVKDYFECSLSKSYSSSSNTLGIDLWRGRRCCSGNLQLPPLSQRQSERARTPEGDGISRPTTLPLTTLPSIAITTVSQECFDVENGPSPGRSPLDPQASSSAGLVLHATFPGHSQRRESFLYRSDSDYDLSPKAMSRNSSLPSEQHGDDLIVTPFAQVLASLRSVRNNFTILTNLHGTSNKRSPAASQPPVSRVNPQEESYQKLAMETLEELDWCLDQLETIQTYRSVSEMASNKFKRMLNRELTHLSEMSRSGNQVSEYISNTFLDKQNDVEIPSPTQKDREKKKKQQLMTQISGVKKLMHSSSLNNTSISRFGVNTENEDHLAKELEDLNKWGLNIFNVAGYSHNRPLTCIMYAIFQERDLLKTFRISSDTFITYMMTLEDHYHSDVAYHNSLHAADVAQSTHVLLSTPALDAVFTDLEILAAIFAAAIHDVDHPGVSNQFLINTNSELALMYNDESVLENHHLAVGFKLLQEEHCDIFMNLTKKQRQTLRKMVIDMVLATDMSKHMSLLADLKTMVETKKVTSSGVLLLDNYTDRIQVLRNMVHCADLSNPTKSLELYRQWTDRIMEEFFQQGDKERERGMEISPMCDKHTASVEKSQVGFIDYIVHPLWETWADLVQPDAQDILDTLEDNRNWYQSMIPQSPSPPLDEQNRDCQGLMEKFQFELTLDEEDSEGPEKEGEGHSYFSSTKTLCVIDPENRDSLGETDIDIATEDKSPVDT
Chain of Cytochrome P450 1A2 (Homo sapiens) (P05177 whole entry, looked up): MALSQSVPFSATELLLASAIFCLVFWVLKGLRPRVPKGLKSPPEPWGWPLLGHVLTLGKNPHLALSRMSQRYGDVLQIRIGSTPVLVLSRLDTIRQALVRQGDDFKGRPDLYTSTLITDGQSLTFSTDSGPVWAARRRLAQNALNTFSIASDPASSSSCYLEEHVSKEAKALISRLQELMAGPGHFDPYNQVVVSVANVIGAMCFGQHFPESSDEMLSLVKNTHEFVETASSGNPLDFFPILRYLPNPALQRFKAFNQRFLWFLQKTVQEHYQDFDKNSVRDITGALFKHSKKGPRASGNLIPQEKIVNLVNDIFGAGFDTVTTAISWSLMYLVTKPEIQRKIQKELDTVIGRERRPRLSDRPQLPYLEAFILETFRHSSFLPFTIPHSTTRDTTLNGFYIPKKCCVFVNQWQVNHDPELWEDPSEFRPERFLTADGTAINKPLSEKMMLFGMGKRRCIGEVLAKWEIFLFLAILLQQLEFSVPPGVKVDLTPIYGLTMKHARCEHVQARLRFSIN
Chain of DNA dC->dU-editing enzyme APOBEC-3G (Homo sapiens) (Q9HC16 whole entry, looked up): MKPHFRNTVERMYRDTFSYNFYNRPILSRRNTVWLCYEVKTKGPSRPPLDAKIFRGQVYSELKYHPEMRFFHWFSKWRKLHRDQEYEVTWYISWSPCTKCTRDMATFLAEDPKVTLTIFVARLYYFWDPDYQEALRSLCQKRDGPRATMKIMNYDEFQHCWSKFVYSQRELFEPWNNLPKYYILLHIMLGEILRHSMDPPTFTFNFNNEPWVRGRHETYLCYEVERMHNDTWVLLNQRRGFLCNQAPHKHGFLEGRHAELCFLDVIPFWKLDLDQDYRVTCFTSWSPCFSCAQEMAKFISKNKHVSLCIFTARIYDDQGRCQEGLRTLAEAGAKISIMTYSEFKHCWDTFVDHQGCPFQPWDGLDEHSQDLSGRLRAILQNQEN
Chain of Pyruvate kinase (Leishmania mexicana) (Q27686 2-499 E452W): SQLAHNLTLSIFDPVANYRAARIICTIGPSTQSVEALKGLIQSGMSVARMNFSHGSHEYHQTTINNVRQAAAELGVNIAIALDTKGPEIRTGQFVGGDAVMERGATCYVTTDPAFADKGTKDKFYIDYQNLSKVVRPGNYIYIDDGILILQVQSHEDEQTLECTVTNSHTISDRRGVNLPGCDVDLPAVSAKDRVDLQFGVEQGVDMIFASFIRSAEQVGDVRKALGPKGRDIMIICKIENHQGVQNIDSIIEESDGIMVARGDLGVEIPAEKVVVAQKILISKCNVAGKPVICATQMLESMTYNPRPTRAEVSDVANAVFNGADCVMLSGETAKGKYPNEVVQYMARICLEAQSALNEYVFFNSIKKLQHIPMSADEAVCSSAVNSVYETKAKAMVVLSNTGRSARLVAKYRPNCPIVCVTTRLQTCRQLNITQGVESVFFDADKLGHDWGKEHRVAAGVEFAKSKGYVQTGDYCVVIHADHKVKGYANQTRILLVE
Chain of Pyruvate kinase PKM (Homo sapiens) (P14618 whole entry, looked up): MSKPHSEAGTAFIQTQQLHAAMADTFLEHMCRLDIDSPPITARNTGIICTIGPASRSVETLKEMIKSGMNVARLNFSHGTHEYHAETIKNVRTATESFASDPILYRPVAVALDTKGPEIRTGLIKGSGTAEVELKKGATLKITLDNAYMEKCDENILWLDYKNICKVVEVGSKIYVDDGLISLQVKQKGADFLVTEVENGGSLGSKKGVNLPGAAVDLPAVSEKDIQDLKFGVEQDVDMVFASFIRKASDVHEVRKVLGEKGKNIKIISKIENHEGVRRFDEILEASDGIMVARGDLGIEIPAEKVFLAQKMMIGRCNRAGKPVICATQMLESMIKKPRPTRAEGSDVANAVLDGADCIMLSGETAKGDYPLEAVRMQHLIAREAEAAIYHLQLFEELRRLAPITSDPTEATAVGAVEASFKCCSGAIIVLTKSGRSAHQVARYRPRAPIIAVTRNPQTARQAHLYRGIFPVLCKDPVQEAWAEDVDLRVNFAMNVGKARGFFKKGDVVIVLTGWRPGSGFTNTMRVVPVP
Chain of Cytochrome P450 2D6 (Homo sapiens) (P10635 whole entry, looked up): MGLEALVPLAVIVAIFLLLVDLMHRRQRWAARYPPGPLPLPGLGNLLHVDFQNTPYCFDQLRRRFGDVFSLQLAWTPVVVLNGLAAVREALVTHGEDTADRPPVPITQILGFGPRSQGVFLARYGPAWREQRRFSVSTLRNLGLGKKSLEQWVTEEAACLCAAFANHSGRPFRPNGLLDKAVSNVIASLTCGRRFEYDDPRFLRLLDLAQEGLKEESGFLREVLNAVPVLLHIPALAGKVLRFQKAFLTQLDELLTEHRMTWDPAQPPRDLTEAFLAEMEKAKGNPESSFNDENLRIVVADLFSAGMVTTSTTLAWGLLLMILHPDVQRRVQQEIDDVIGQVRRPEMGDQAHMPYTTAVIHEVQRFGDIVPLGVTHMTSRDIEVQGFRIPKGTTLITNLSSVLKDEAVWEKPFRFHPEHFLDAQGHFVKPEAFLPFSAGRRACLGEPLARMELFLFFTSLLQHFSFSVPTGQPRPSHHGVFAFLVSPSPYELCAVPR
Chain of Cytochrome P450 2C19 (Homo sapiens) (P33261 whole entry, looked up): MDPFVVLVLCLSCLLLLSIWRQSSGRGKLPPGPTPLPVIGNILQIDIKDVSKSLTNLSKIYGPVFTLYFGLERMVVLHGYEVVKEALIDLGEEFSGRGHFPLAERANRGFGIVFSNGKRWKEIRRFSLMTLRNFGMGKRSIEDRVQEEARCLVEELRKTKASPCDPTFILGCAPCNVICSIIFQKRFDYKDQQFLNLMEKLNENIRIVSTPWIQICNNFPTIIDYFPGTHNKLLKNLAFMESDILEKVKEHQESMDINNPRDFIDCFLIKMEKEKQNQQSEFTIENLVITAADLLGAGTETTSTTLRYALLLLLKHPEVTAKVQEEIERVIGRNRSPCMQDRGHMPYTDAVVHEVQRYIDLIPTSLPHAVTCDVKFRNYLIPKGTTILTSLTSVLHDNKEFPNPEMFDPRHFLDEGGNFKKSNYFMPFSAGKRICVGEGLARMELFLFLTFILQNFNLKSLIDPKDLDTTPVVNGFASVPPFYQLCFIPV
Chain of Cytochrome P450 2C9 (Homo sapiens) (P11712 whole entry, looked up): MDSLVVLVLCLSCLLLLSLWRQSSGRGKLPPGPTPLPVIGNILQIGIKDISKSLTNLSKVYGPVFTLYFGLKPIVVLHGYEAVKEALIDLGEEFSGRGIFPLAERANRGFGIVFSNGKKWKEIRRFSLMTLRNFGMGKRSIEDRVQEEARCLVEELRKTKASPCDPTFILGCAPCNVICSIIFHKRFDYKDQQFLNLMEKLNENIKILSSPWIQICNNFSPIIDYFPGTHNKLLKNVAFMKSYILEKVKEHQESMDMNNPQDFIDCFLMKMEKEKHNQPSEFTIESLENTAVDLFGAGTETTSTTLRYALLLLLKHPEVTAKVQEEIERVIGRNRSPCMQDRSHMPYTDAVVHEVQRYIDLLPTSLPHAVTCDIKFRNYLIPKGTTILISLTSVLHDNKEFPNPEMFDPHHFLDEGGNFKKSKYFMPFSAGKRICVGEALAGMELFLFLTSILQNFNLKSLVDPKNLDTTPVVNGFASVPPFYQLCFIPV

O=C1CC[C@H](N2C(=O)c3ccccc3C2=O)C(=O)N1
5.6% and -23.7%: max response [20, 26]
inactive: activity change, negative = inhibition ([1]; at 17.2 µM (top of the series)) 0.427% | activity change, negative = inhibition ([1]; at 38 µM (top of the series)) -0.244% | Potency [2] | activity change, negative = inhibition ([3]; at 17.2 µM (top of the series)) -1.74% | activity change, negative = inhibition ([3]; at 38 µM (top of the series)) -10.1% | activity, negative = inhibition ([4]; at 17.2 µM (top of the series)) 3.42% | activity, negative = inhibition ([4]; at 38 µM (top of the series)) -18.4% | Potency [5] > 46 µM and > 20.6 µM | Potency [6] | Potency [7] | outcome [8] | Potency [9] | Potency [10] | Potency [11] | Potency [12] | Potency [13] | outcome [14] | Potency [15] | outcome [16] | Potency [17] | outcome [18] | outcome [19] | activity change, negative = inhibition ([20]; at 25.7 µM (top of the series)) -1.97% | activity change, negative = inhibition ([20]; at 57.5 µM (top of the series)) -4.08% | Potency [21] | Potency [22] | Potency [23] | Potency [24]
11% and -21.2%: max response [20, 25]

C[C@@H]1C[C@@H]2[C@H]3CCC4=CC(=O)C=C[C@]4(C)[C@]3(F)[C@@H](O)C[C@@]2(C)[C@@]1(O)C(=O)CO
8.23%: max response [20, 25]
inactive: activity change, negative = inhibition ([1]; at 38 µM (top of the series)) -8.71% | Potency [2] | activity change, negative = inhibition ([3]; at 38 µM (top of the series)) 7.2% | activity, negative = inhibition ([4]; at 38 µM (top of the series)) -19.7% | Potency [7] | Potency [15] | Potency [17] | outcome [18] | outcome [19] | activity change, negative = inhibition ([20]; at 57.5 µM (top of the series)) -3.85% | Potency [22] | Potency [23] | Potency [24]
active: Potency [12] 10 nM
2.65%: max response [20, 26]
